Screening data deposited in PubChem by National Center for Advancing Translational Sciences (NCATS).
The full list was thinned out, with hits kept by preference.
Pf Dd2 inh = qHTS Primary assay for Inhibitors of Plasmodium falciparum Dd2 growth in vitro; actives 4.3% (n = 120,000); Potency, µM (highest dose often 28.9 µM), without a hit: at the top dose activity, negative = inhibition, usual class: inhibitors; P. falciparum Dd2 growth, SYBR Green, 72 h; AID 1347417, 2020; active = well fitted inhibition curve with a large enough effect;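 also: plate controls were DMSO vehicle for no effect and reference drug for full effect; nearly all actives have a fitted effect of over 65% in size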
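Infected erythrocytes (Dd2, 0.3% parasitemia, 2.5% hematocrit final) are added to compound in RPMI-1640/Albumax II medium, grown 72 h at 37C in low oxygen, then lysed with saponin/Triton-X containing SYBR Green and read by fluorescence.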
Active calls of the source: *; i = inactive; [ ] = remark or other dose. Potency is read from the fitted curve at half-maximal effect.

SMILES	Pf Dd2 inh
O=C(NCCCc1nc2ccccc2n1Cc1ccccc1)C1CCCCC1	-5.6%
O=C1NC(=NC2CCCCC2)C2(CCN(Cc3ccsc3)CC2)N1c1cccnc1	-3.2%
COc1ccc(C2Cn3cnc(C(=O)N4CCC(C(=O)Nc5ccccc5OC)CC4)c3CO2)cc1 (stereo not drawn)	10µM*
O=C(Nc1ccc([C@H]2OCC(=O)N(CC3CCCCC3)[C@@H]2CO)cc1)c1ccccn1	11.2µM*
COc1ccc(-c2noc([C@@H]3CCCN3C(=O)Cc3cccc(F)c3)n2)cc1OC	i
Cc1ccc(O[C@H]2COCC[C@H]2NC(=O)c2cc(CC(C)C)nc(N)n2)cn1	-8.1%
CN(CC(N)=O)C(=O)[C@@H]1[C@@H](NC(=O)Nc2ccc(F)cc2F)CCN1C(=O)c1cccn1C	3.6%
Cc1cc(-c2ccnc(-c3nnc(C)n3-c3ccccc3)c2)ccn1	i
O=C(Cc1cccc(F)c1)Nc1ccc(-c2nnc3n2CCCC3)cc1	-17.9%
O=C(COc1ccc(-c2nnc3n2CCCC3)cc1)N1CCN(c2ccc(F)cc2)CC1	3.16µM*
COc1ncccc1-c1nccc2c(=O)cc(-c3ccncc3)oc12	-6.2%[44.1 µM]
O=C1NCc2ccccc2CC12CCN(Cc1cc(F)ccc1F)CC2	0.5%
O=C1NCc2ccccc2CC12CCN(Cc1cc(F)ccc1O)C2 (stereo not drawn)	11.2µM*
Cc1ccc(CN2CC[C@H](c3nnc(Cc4ccccc4)o3)C2)cc1	-6.4%[44.1 µM]
Cc1ncsc1CCC(=O)N1C[C@@H](c2ccccc2)[C@@H]2[C@H]1C1CCN2CC1	1.6%
O=C(NC1CCN(c2cc(-c3ccc(F)cc3)[nH]n2)C1)c1ccc(F)cc1Cl (stereo not drawn)	i
CC(=O)NCC(=O)N1Cc2ccccc2CC2(CCCN2Cc2ccccc2)C1 (stereo not drawn)	-16.9%
O=c1cc(-c2ccncc2)oc2c(-c3cccc4[nH]ccc34)nccc12	10µM*
COC(=O)c1ccc2nc(C[C@@H]3C[C@@H](C(C)C)[C@H](CN)C=C3C)[nH]c2c1	-16.0%[44.1 µM]
CCCCN1C(=O)C(O)(c2c(C)[nH]c3ccccc23)c2ccccc21 (stereo not drawn)	-8.7%
CC(C)(N)C(=O)N1CCC(n2nccc2NC(=O)c2cccc(F)c2)CC1	-8.3%
Cc1ccoc1C(=O)N1CCC(N2CCCC(C(=O)NCc3ccccc3)C2)CC1 (stereo not drawn)	-6.3%
Cc1nc(-c2ccccc2)n(Cc2nc(-c3ccc(Cl)cc3)oc2C)c(=O)c1CCO	i
O=C(NCc1ccc(F)cc1Cl)C1CCN(C(=O)c2ncn3c2COC(c2ccccc2)C3)CC1 (stereo not drawn)	i
CN1CCC(OC2CCN(C(=O)c3ccc(Cl)cc3)CC2)CC1	i
SMILES	Pf Dd2 inh
CCOC(=O)c1cc(-c2ccccc2)n(CCC(=O)Nc2cc(OCC)ccc2OCC)c1C	20.8%
CC(=O)NCCC(=O)N1Cc2ccccc2CC2(CCN(CC3CCNC3)CC2)C1 (stereo not drawn)	3.3%
CCNC(=O)NC[C@H]1C[C@@H]2CCN1C[C@@H]2c1cc(-c2cccs2)nn1C	i
O=C1NCc2ccccc2CC12CCN(Cc1cc(F)ccc1F)C2 (stereo not drawn)	-15.7%
Cc1ccc(CNC(=O)CCC[C@@H]2[C@H]3CCCN4CCC[C@@H](CN2Cc2ccccc2)[C@@H]34)o1	3.55µM*
CCN(Cc1ccccc1)C(=O)c1cc2c(N3CCCC3)nc(C)cn2n1	i
COc1cccc(CN2CCCC(O)(CN3CCSCC3)C2=O)c1 (stereo not drawn)	-14.2%
COc1ccc(C(CNC(=O)COc2ccc(C)c(C)c2)N2CCCCC2)cc1 (stereo not drawn)	11.2µM*
Cc1cn2nc(C(=O)Nc3ccc(Cl)cc3C)cc2c(N(C)Cc2ccccc2)n1	10µM*
Cc1oc(-c2ccccc2Cl)nc1CN1C(=O)CN=C(c2ccccc2)c2cc(Cl)ccc21	-12.4%
COC(=O)C(=O)N1CC[C@@H]2[C@H]1C(=O)N(C(C)C)C(=O)N2Cc1cccc(F)c1	15.5%[44.1 µM]
COc1ccc([C@@H]2CN(C(=O)c3sccc3C)[C@@H]3C4CCN(CC4)[C@@H]32)cc1	10µM*
COc1cccc(C(=O)N2CC(C(=O)NCCc3ccncc3)C3(CCOCC3)C2)c1 (stereo not drawn)	-0.7%
CN1CCC(OC2CCN(C(=O)c3cccc(C(F)(F)F)c3)CC2)CC1	-23.4%
CCOC(=O)c1ccccc1NC(=O)Cn1c(=O)n(-c2ccc(CC)cc2)c(=O)c2c(C)c(C(=O)N(C)C)sc21	-21.4%
Cc1ccccc1C(=O)N1CCC(c2nc3ccccc3s2)CC1	1.26µM*
CCC(=O)N1CCC(N(C(=O)CC)C2CCOCC2)CC1	-24.2%
CC(C)(C)C(=O)N1CCC2(CCCN(Cc3cccc(F)c3F)C2=O)C1 (stereo not drawn)	2.9%
COCc1nc(-c2ccc(OC3CCN(S(=O)(=O)c4ccccc4C)C3)cc2)no1 (stereo not drawn)	20.4%[5.79 µM]
C#C[C@H]1CN2CC[C@H]1C[C@@H]2CNS(=O)(=O)c1ccc(C)cc1	-9.0%[44.1 µM]
Cc1cn2nc(C(=O)N3CCN(c4ccccc4)CC3)cc2c(N(C)Cc2ccccc2)n1	-7.9%
O=C(c1ccccn1)N1CCN(C(=O)c2nnn3c2COC(c2ccccc2)C3)CC1 (stereo not drawn)	i
Cc1nc(-c2ccccc2)cc([C@H]2CN3CC[C@H]2C[C@@H]3CNC(=O)C2CCC2)n1	i
COCCN1Cc2nc(-c3cnn(Cc4ccccc4)c3)ccc2OCC1=O	-3.4%[44.1 µM]
Cn1nccc1C(=O)N1CCCCCCNC(=O)[C@@H]2C[C@@H](c3nc(Cc4ccccc4)no3)C[C@@H]21	-17.4%
SMILES	Pf Dd2 inh
N#Cc1cccc(C(=O)N2CCCCCCNC(=O)CC2c2ccccc2)c1 (stereo not drawn)	-28.7%
Cc1nc2c(C)cccc2cc1C(=O)N1CCC2(CCNCC2)CC1	-17.3%
C#C[C@H]1CN2CC[C@H]1C[C@@H]2COC(=O)Nc1ccc(Br)cc1	i
O=C(Cc1c[nH]c2ncc(-c3ccncc3)cc12)NCc1cccnc1	5.01µM*
CC(C)NC(=O)OC[C@H]1C[C@@H]2CCN1C[C@@H]2c1cc(-c2ccc3ccccc3c2)nn1C	i
COc1ccc2nc([C@H]3CCN(C4CCN(C(C)=O)CC4)C3)[nH]c2c1	i
COc1ccc2c(c1)C1(CCN(S(=O)(=O)c3ccc4c(c3)CC(=O)N4C)C1)C(=O)N2C (stereo not drawn)	2.51µM*
Cc1ccc(CN2C(=O)c3ccccc3Sc3ccc(C(=O)NC4CCCC4)cc32)cc1	-4.7%
COc1cccc(N2CCN(c3ncnc4onc(-c5ccc(Cl)cc5)c34)CC2)c1	i
O=C(Cn1nc2n(c1=O)CCCCC2)N1CCCc2ccccc21	-16.5%
COc1ccc(-c2cc([C@H]3CN4CC[C@H]3C[C@@H]4CN)nc(C)n2)cc1OC	11.2µM*
CCOc1cc(=O)n2c(c1C(=O)Nc1cccc(C(C)C)c1)CCCC2	50.3%
CCOc1ccc(Cn2c(CNS(=O)(=O)c3cccc(Cl)c3)nc3cccnc32)cc1	-7.7%
O=S(=O)(NC[C@H]1C[C@@H]2CCN1C[C@@H]2CN1CCCCC1)c1ccccc1	-4.8%[44.1 µM]
O=C(c1ccccn1)N1CCC(c2nc(-c3cccnn3)no2)CC1	2.9%
